Among the test systems are T-47D breast; BT-549 breast; MDA-MB-435 melanoma; SW-620 colon; MCF7 breast; HCT-116 colon; KM12 colon; HCC-2998 colon.
Common to all, as to test: NCI-60 one-dose screen, 48 h (100 = growth as untreated, 0 = no growth, -100 = all killed)
What all share (details): 10 µM unless noted

The panel holds about 83,000 compounds, 20% with a hit somewhere; the sample as a whole holds those more often.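 A percent growth of 40 corresponds to 60% growth inhibition; 0 means no net growth; -100 means all cells died. Active threshold: below 10.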 Values without a mark were called inactive. Activity calls are given as the source filed them.

Turning to `COc1ccccc1Nc1nc(-c2cc3cccc(C(F)(F)F)c3oc2=O)cs1`, the growth was 68.9% with T-47D breast; 41.9% with BT-549 breast; -44.8% (active) in the assay with MDA-MB-435 melanoma; 24% in the assay on SW-620 colon; 15.7% in the assay on MCF7 breast; 2.41% (active) in the assay with HCT-116 colon. Moreover, the growth in the assay on KM12 colon is 3.87% (active).

With `CC1=C[C@H]2c3c(c(O)c(O)c4oc5ccccc5c(=O)c34)[C@H](c3cc(O)c(O)c4oc5ccccc5c(=O)c34)[C@H]2C(C)(C)C1`, the growth in the assay on T-47D breast is 9.72% (active); with BT-549 breast, -15.3% (active); with MDA-MB-435 melanoma, -36% (active); in the assay with SW-620 colon, 11.9%; with MCF7 breast it was 9.6% (active); in the assay on HCC-2998 colon it was 11.6%. The growth in the assay on KM12 colon was -1.27% (active).

Regarding `CC(C)(CCCN=C(N)Nc1ccc(Cl)cc1)c1ccc(F)cc1`, the growth in the assay on T-47D breast is 53.9%; with BT-549 breast, 82.6%; with MDA-MB-435 melanoma it was 63%; in the assay on SW-620 colon it was 43.4%; in the assay on MCF7 breast it was 52.9%; in the assay with HCT-116 colon, 28.6%. In the assay on KM12 colon, the growth is 57.5%.

With `CN1CCN(c2ccc3nc(-c4ccc(OCCCCN5CCN(CCCCN6C(=O)c7cccc8cccc(c78)C6=O)CC5)cc4)[nH]c3c2)CC1`, the growth in the assay with T-47D breast is 36.1%; in the assay on BT-549 breast, 47%; with MDA-MB-435 melanoma, 65.9%; in the assay with SW-620 colon, 84.2%; with MCF7 breast, 68.5%; in the assay on HCT-116 colon, 45.9%. The growth with KM12 colon is 86.8%.

For the compound `COc1cc2c(cc1O)CC[C@@H]1[C@@H]2CC[C@]2(C)[C@@H](OCCCN(C)C)CC[C@@H]12`, the growth in the assay with T-47D breast is -48.9% (active); in the assay with BT-549 breast it was -54.4% (active); with MDA-MB-435 melanoma it was -61.8% (active); in the assay on SW-620 colon, -43.1% (active); in the assay on MCF7 breast it was -68.9% (active); in the assay with HCT-116 colon it was -71% (active). Besides, in the assay with KM12 colon, the growth was -48.5% (active).

`Cn1c(=O)c2c(nc3n(-c4ccc(Cl)cc4Cl)c(Sc4nc(-c5ccccc5)c(C#N)c(=O)[nH]4)cn23)n(C)c1=O`: the growth in the assay on T-47D breast is 11.3%; with BT-549 breast it was 72.6%; in the assay on MDA-MB-435 melanoma, 69.1%; in the assay on SW-620 colon, 30%; in the assay with MCF7 breast it was 52.1%; with HCC-2998 colon it was 78.3%. Further, the growth in the assay on KM12 colon was 84.9%.

`Cc1nn(-c2ccc(F)cc2)c2ncnc(Oc3ccc(NC(=O)Nc4ccc(Cl)c(C(F)(F)F)c4)cc3)c12`: the growth was 94.6% with T-47D breast; 111% with BT-549 breast; 104% in the assay with MDA-MB-435 melanoma; 100% in the assay on SW-620 colon; 96.2% with MCF7 breast; 99.2% in the assay with HCC-2998 colon. In addition, in the assay on KM12 colon, the growth was 108%.

As for `NCCNc1nc(Nc2ccc(-c3nc4ccccc4[nH]3)cc2)c2cn[nH]c2n1`, the growth in the assay with T-47D breast was 60.8%; in the assay on BT-549 breast, 80.2%; with MDA-MB-435 melanoma, 94%; in the assay with SW-620 colon, 28.4%; in the assay with MCF7 breast, 39.2%; with HCT-116 colon it was 14.9%. Further, the growth in the assay on KM12 colon was 25.2%.

Consider `CCOc1ccc(-n2nc(C(=O)Nc3cc(OC)c(OC)c(OC)c3)nc2-c2cc(OC)c(OC)c(OC)c2)cc1`, for which the growth in the assay with T-47D breast was 51.4%; with BT-549 breast, 91.4%; in the assay on MDA-MB-435 melanoma, 79.6%; with SW-620 colon, 95.5%; in the assay on MCF7 breast it was 83.2%; in the assay on HCT-116 colon it was 75.8%. Further, in the assay with KM12 colon, the growth was 81.8%.

Turning to `COc1ccc2c(c1)C(=O)/C(=C/c1ccccn1)CC2`, the growth was 54.2% with T-47D breast; 96.4% with BT-549 breast; 57.4% in the assay with MDA-MB-435 melanoma; 57.5% in the assay with SW-620 colon; 15.1% in the assay on MCF7 breast; 26.3% in the assay on HCT-116 colon. In the assay with KM12 colon, the growth was -10% (active).

As for `CC(C)(C)N1CCC1CN` (configuration not stated), the growth in the assay on T-47D breast is 96.3%; in the assay with BT-549 breast it was 118%; in the assay with MDA-MB-435 melanoma it was 104%; with SW-620 colon, 104%; with MCF7 breast, 126%; in the assay on HCT-116 colon, 99.5%. Moreover, in the assay on KM12 colon, the growth is 107%.

Consider `Cn1cc(-c2nonc2-c2c[nH]c3ccccc23)c2cccnc21`, for which the growth is 27% in the assay with T-47D breast; 58.6% with BT-549 breast; -22.6% (active) in the assay on MDA-MB-435 melanoma; 14.1% in the assay with SW-620 colon; 19.4% in the assay with MCF7 breast; 69.9% with HCC-2998 colon. Also, the growth in the assay with KM12 colon is 20.1%.

For the compound `COc1ccc(C(=O)COc2cccc(/C=C3\CSc4ccccc4C3=O)c2)cc1`, the growth in the assay on T-47D breast was 69.7%; in the assay with BT-549 breast it was -74.8% (active); in the assay on MDA-MB-435 melanoma, -21.1% (active); in the assay with SW-620 colon it was -96.9% (active); in the assay with MCF7 breast, -79.8% (active); in the assay with HCT-116 colon, -87.5% (active). Also, in the assay on KM12 colon, the growth is -77.3% (active).

In the case of `O=C(/C=C/c1ccc(C(F)(F)F)cc1)Nc1ccc(C=C2c3ccccc3C(=O)c3ccccc32)cc1`, the growth in the assay with T-47D breast is 50.3%; in the assay with BT-549 breast it was 57.6%; in the assay with MDA-MB-435 melanoma, 6.92% (active); with SW-620 colon it was 65.3%; in the assay on MCF7 breast, 46.5%; in the assay on HCC-2998 colon, 78.3%. Further, the growth in the assay on KM12 colon is 25.9%.

On to `COc1ccc(NC2=C(Sc3nc(C)cc(C)n3)C(=O)N(Cc3ccccc3)C2=O)cc1Cl`, for which the growth is 41.9% [30 µM] in the assay with T-47D breast; 65.4% [30 µM] with BT-549 breast; 86.6% [30 µM] in the assay on MDA-MB-435 melanoma; 88.7% [30 µM] in the assay with SW-620 colon; 48.4% [30 µM] in the assay with MCF7 breast; 76.9% [30 µM] in the assay on HCT-116 colon. Besides, in the assay on KM12 colon, the growth was 99.2% [30 µM].

Regarding `O=c1c(F)cn(Cc2ccccc2CCl)c(=O)n1Cc1ccccc1CCl`, the growth in the assay on T-47D breast was -49.5% (active); in the assay with BT-549 breast, -73.9% (active); in the assay on MDA-MB-435 melanoma, -67.1% (active); in the assay on SW-620 colon, -74.6% (active); in the assay on MCF7 breast, -47.7% (active); in the assay on HCT-116 colon, -56.9% (active). For the same compound, the growth with KM12 colon was -16.2% (active).

(Values after PubChem BioAssay (NCI).)
